Jurkat NFkB inh: inhibitors of the PMA/ionomycin-induced NF-kB reporter in Jurkat cells | hit rate 0.53% among 330,000 | PMA/ionomycin-induced NF-kB luciferase reporter, luminescence | AID 435003 | inhibition, % at 4 µM; in the data active = inhibition above about 50%
697 NFkB inh: lowers PMA/ionomycin-induced NF-kB signal in 697 B cells; inhibition, % at 4 µM; 697 B-cell NF-kB luciferase reporter, 16 h; hit rate 0.33% among 330,000; in the data active = inhibition above about 35%
Beta apoptosis: beta cell apoptosis inhibition; INS-1E cytokine-induced death, ATP luminescence, 48 h; percent of positive-control rescue, neutral wells zero; protection from apoptosis, % (no concentration beside the values); hit rate 0.8% among 300,000;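 active = Every replicate reaches about 75%, or at least half do and their mean reaches it too, limit read from the data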;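 note: 0% = cytokine-treated negative control wells and 100% = positive control rescue; higher means more ATP so stronger rescue from cytokine killing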
Mdm2-MdmX inh: disrupts the human Mdm2-MdmX interaction; O15151+Q00987; SaOS-2 split-luciferase Mdm2/MdmX complementation, luminescence; inhibition, % at 8 µM; hit rate 3% among 330,000; AID 485346;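 active = inhibition of at least 50% at 8 µM in the primary screen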
CSC inhib: blocks cancer stem cells | cancer stem cell-like cells viability, luminescence | inhibition, % at 7.5 µM | hit rate 1.1% among 300,000 | AID 2717; in the data active = inhibition above about 75%; tested in HMLE shEcad cells
Gli-Sufu block: blocks Gli-Sufu signaling in a luciferase reporter; inhibition, % at 5 µM; Sufu-KO-LIGHT fibroblasts, Gli luciferase reporter luminescence; hit rate 0.74% among 340,000;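 active = inhibition above about 55%, limit read from the data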;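 note: 0% = DMSO-treated cells and 100% = wells with medium but no cells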
Mdm2-MdmX conf: human Mdm2/MdmX binding inhibition, confirmed. inhibition, % at 8 µM. hit rate 55% among 10,000. shares compounds with Mdm2-MdmX inh. AID 489028. luminescent assay; in the data active = inhibition above about 40%
Full FLuc ctr: counter-screen for Mdm2/MdmX inhibitors: full-length luciferase; hit rate 77% among 6,200; inhibition, % at 8 µM; SaOS-2 full-length luciferase counterscreen, luminescence; shares compounds with Mdm2-MdmX inh;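 active = mean inhibition at 8 µM reaching about 37%, which flags the compound as non-specific, limit read from the data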;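 note: p53-null SaOS-2 cells with luciferase driven by a doxycycline-inducible promoter; compound on cells about two nights before reading with doxycycline added after day one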
Active calls of the source: *. Compounds with a hit are over-represented: about 4.5% of the library has one in this group of screens.

What do the screens show for `COC(=O)C1=C(c2ccc(OC(F)(F)F)cc2)C[C@@H]2CC[C@H]1N2C(=O)N1CCCCC1`?
Jurkat NFkB inh: -4; 697 NFkB inh: -14; Beta apoptosis: -4; Mdm2-MdmX inh: 21; CSC inhib: 1; Gli-Sufu block: 39

What do the screens show for `C=CCN(CC=C)C(=O)CCN1CC1C` (stereo not drawn)?
Gli-Sufu block: 3

How did COC(=O)C1=C(c2cc3ccccc3s2)C[C@@H]2CC[C@H]1N2C(=O)N1CCCCC1 do in these assays?
Jurkat NFkB inh: 38; 697 NFkB inh: -16; Beta apoptosis: 4; Mdm2-MdmX inh: 52*; CSC inhib: 49; Gli-Sufu block: -7; Mdm2-MdmX conf: 57*; Full FLuc ctr: 40*

What do the screens show for `C[C@@H]1CC2C3CC=C4C[C@@H](O)CC[C@]4(C)C3CC[C@]2(C)[C@H]1O` (stereo partly drawn)?
Jurkat NFkB inh: -5; 697 NFkB inh: -18; Beta apoptosis: 1; Mdm2-MdmX inh: -13; CSC inhib: -14; Gli-Sufu block: 1

How did Cc1ccccc1-[n+]1c(-c2ccccc2)cc(-c2ccccc2)cc1-c1ccccc1 do in these assays?
Jurkat NFkB inh: 16; 697 NFkB inh: -11; Beta apoptosis: 100*; Mdm2-MdmX inh: 88*; CSC inhib: 27; Gli-Sufu block: 77*; Mdm2-MdmX conf: 88*; Full FLuc ctr: 19

Results for COC(=O)c1ccccc1-n1c(C)nc2ccccc2c1=O ?
Jurkat NFkB inh: -1; 697 NFkB inh: -13; Beta apoptosis: -6; Mdm2-MdmX inh: 17; CSC inhib: -14; Gli-Sufu block: -4

What do the screens show for `C=CCN1C(=O)NC(=O)/C(=C/C=C/c2ccccc2)C1=O`?
Gli-Sufu block: -1

How did C[C@H]1CC[C@@H]2[C@@H](C)[C@H]3[C@H](C[C@H]4[C@@H]5CC=C6C[C@@H](O[C@@H]7O[C@H](CO)[C@H](O)[C@H](O[C@@H]8O[C@H](CO)[C@@H](O)[C@H](O)[C@H]8O)[C@H]7O[C@@H]7O[C@@H](C)[C@H](O)[C@@H](O)[C@H]7O)CC[C@]6(C)[C@H]5CC[C@]34C)N2C1 do in these assays?
Jurkat NFkB inh: -2; 697 NFkB inh: -4; Beta apoptosis: -5; Mdm2-MdmX inh: 60*; CSC inhib: -11; Gli-Sufu block: -9; Mdm2-MdmX conf: -11

How did O=c1[nH]c2ccccc2n1C1CCN(CCCC(c2ccc(F)cc2)c2ccc(F)cc2)CC1 do in these assays?
Jurkat NFkB inh: 20; 697 NFkB inh: -18; Beta apoptosis: -3; Mdm2-MdmX inh: 66*; CSC inhib: 98*; Gli-Sufu block: 0; Mdm2-MdmX conf: 10

Results for Cc1ccc2c(c1)C1CN(C)CCC1N2C(=O)c1cn(-c2ccccc2)nc1-c1ccccc1 (stereo not drawn) ?
Jurkat NFkB inh: 4; 697 NFkB inh: 7; Beta apoptosis: 13; Mdm2-MdmX inh: 73*; CSC inhib: 15; Gli-Sufu block: 24; Mdm2-MdmX conf: 36; Full FLuc ctr: 76*

How did COC(=O)C1=C(c2cccc(OCc3ccccc3)c2)C[C@@H]2CC[C@H]1N2C(=O)NCc1cc(C)oc1C(F)(F)F do in these assays?
Jurkat NFkB inh: 11; 697 NFkB inh: 16; Beta apoptosis: 1; Mdm2-MdmX inh: 37; CSC inhib: 30; Gli-Sufu block: 12

How did CCCCCCCn1c(=O)c(C(=O)Nc2cnccn2)c(O)c2ccccc21 do in these assays?
Jurkat NFkB inh: 11; 697 NFkB inh: 17; Beta apoptosis: 67; Mdm2-MdmX inh: 65*; CSC inhib: 70; Gli-Sufu block: 31; Mdm2-MdmX conf: 43*; Full FLuc ctr: 44*

Results for C#C[C@]1(O)CC[C@H]2[C@@H]3CCC4=Cc5nc6nc7ccccc7n6cc5C[C@]4(C)[C@H]3CC[C@@]21C ?
Jurkat NFkB inh: 22; 697 NFkB inh: -29; Beta apoptosis: 6; Mdm2-MdmX inh: 55*; CSC inhib: 39; Gli-Sufu block: -12; Mdm2-MdmX conf: 2

Screens as filed in PubChem.
